The list is not random: actives were taken first. Their share in the collection is about 2.3%.
GLS inh: qHTS for Inhibitors of Glutaminase (GLS); Glutaminase kidney isoform, mitochondrial (Homo sapiens), O94925; GLS enzymatic activity, qHTS titration; Potency, µM (highest dose often 45.5 µM), without a hit: at the top dose activity change, negative = inhibition, most hits filed as inhibitors; hit rate 0.21% among 410,000; note: % is set by controls: 0 for no effect and ±100 for the full control effect
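Glutamate formation by hKGA was monitored fluorometrically using coupled glutamate oxidase, HRP and Amplex Red. Substrate was added as 1 mM L-glutamine solution; incubation was 30 min at RT after an initial read.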
PTHR1 ag: qHTS for PTHR1 Agonists: Primary Screen; Parathyroid hormone/parathyroid hormone-related peptide receptor (Homo sapiens), Q03431; HEK293 GP2 PTHR1 cells, GloSensor cAMP luminescence, 1 h; Potency, µM (series often up to 115 µM), for the others: at the highest dose activation, most hits filed as activators; hit rate 0.075% among 410,000; note: nearly all actives have a fitted effect of over 55% in size
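HEK-293-derived GP2 cells expressing PTHR1 and a GloSensor cAMP reporter, 3,000/well, plated overnight, given luciferin plus IBMX (each 0.5 mM as added) for 1 h at 37 °C, then compound for 1 h at 37 °C. Luminescence was read after 15 min at room temperature.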
GLP1R ag: qHTS of GLP-1 Receptor Agonists | Glucagon-like peptide 1 receptor (Homo sapiens), P43220 | hit rate 0.007% among 380,000 | Potency, µM (top dose mostly 45.6 µM), for the others: at the top dose activation, usual class: activators | HEK293 GLP-1R CRE-luciferase, luminescence, 4-6 h; cells express a hypersensitive GLP-1R form | AID 624172, 2012; note: % of control where 0% means no effect
Target sequence (P43220 whole entry, looked up): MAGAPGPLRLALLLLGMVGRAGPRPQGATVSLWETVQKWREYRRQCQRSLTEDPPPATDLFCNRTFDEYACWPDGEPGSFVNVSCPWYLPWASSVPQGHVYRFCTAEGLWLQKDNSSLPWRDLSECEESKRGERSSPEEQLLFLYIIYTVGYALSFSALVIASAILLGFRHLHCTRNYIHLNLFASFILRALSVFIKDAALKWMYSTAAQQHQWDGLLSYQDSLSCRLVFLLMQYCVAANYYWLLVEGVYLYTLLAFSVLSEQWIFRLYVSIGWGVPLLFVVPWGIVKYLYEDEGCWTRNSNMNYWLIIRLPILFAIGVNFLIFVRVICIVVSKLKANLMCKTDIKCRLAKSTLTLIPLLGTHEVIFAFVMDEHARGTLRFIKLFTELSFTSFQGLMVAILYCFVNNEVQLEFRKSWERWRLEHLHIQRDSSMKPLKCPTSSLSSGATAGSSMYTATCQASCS
GLP1R inv ag: qHTS of GLP-1 Receptor Inverse Agonists (Inhibition Mode); HEK293 GLP-1R CRE-luciferase, luminescence, 24 h; GLP-1R form is constitutively active; Potency, µM (highest dose often 38.3 µM), without a hit: at the top dose activity change, negative = inhibition, most hits filed as inhibitors; hit rate 1.6% among 410,000; note: % is set by controls: 0 for no effect and ±100 for the full control effect; nearly all actives have a fitted effect of over 55% in size
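qHTS in 1536-well format: reporter HEK293 cells expressing constitutive GLP-1R activity in DMEM + 10% Nu serum, 24 hr with compounds at 37 deg C, luminescence read after 12 min with detection reagent.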
12-LOX inh: Primary qHTS assay for inhibitors of human arachidonate 12S-lipoxygenase (ALOX12): Round 2; Polyunsaturated fatty acid lipoxygenase ALOX12 (Homo sapiens), P18054; purified 12hLO, xylenol orange hydroperoxide absorbance; Potency, µM (series often up to 108 µM), for inactives: top-dose activity change, negative = inhibition, actives largely listed as inhibitors; hit rate 1.1% among 580,000; AID 1671190, 2021; note: % is set by controls: 0 for no effect and ±100 for the full control effect
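Purified human 12hLO (150 nM final) in 25 mM Hepes, 0.01% Triton X-100, pH 7.0 was preincubated 15 min at room temperature with compound. Then 40 uM arachidonic acid was added, 30 min. Hydroperoxide was read by Fe-XO absorbance ratio 573/405 nm.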
GRP78 ERSR act: qHTS for Inducers of the Endoplasmic Reticulum Stress Response (ERSR) in Human Glioma: qHTS; U87-MG GRP78 promoter luciferase reporter, 16 h; Potency, µM, for the others: at the highest dose activation, usual class: activators; hit rate 0.02% among 420,000; note: series mostly up to about 76 µM; % of control where 0% means no effect; nearly all actives have a fitted effect of over 35% in size
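Stably transfected U87-MG human glioma cells carrying a GRP78-based luminescent sensor were seeded at 1000 cells/well, pin-dosed with compounds and incubated 16 h. Luciferase reagent was then added, and end-point luminescence was read after 10 min at room temperature.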
Starred values were filed as active, the others as inactive; i = inactive; ? = inconclusive; nt = no result shown; ! = not confirmed by another sample; [ ] = remark or other dose. Calls come from the whole dose curve; as a rule, active = well fitted curve in the direction sought with a large enough effect; inconclusive = small, poorly fitted or top-dose-only effect, or another doubt; inactive = no such curve, though single readings can be large; an effect the other way counts as inactive or inconclusive. Potency is the fitted concentration of half-maximal effect.

SMILES | GLS inh | PTHR1 ag | GLP1R ag | GLP1R inv ag | 12-LOX inh | GRP78 ERSR act
O=C(O)c1cc(S(=O)(=O)N2CCN(C(c3ccccc3)c3ccccc3)CC2)ccc1Cl | 62% | -12% | -3% | ? | 40µM* | 3%
CCOC(=O)C1CCN(Cc2cccc(Oc3ccc(Cl)cc3)c2)CC1 | -4% | -80% | 7% | ? | 1.4µM* | -4%
COc1ccccc1NC(=O)c1cc(-c2ccco2)nc2ccccc12 | nt | nt | nt | nt | 16µM* | nt
COc1ccc(N(CC(=O)Nc2ccc(C)cc2C)S(=O)(=O)c2c(C)n[nH]c2C)cc1 | -1% | 17% | -5% | ? | 19% | -3%
CCCc1sc(N/N=C/c2ccccn2)nc1-c1ccc(F)cc1 | 13% | -25% | -6% | ? | nt | -3%
NN/C(=C\[N+](=O)[O-])Nc1ccccc1 | 0% | -48% | 9% | 25% | -16% | 2%
CC(OC(=O)c1cccc(S(=O)(=O)N2CCCCC2)c1)C(=O)N1CCCc2ccccc21 (stereo unspecified) | nt | nt | nt | nt | -4% | nt
CCc1c(CN2CCN(c3ccc(F)cc3)CC2)csc1C | 10% | -18% | nt | ? | 45µM*! | -3%
O=C(N/N=C/c1ccc(-c2ccccc2)o1)c1ccccc1O | 1% | -22% | 6% | 10µM* | 0% | 7%
O=C(COc1ccc2ccc(=O)oc2c1)NCCc1ccccc1F | nt | nt | nt | nt | 26% | nt
Cc1ccc(C)c(NC(=S)N(Cc2ccc(Cl)cc2)Cc2ccc(C(=O)O)cc2)c1 | 20% | -19% | -3% | ? | 45µM* | 12%
CCOCCCNc1oc(-c2ccc(S(=O)(=O)N3CCCC3)cc2)nc1C#N | nt | nt | nt | nt | 7% | nt
O=S(c1cc(Cl)cc(Cl)c1O)c1cc(Cl)cc(Cl)c1O | 104% | -44% | -2% | 6% | 28µM* | ?
CC(C)(C)C(=O)Nc1ccc(NC(=O)C2CCCC2)cc1 | nt | nt | nt | nt | -19% | nt
Cc1cccc(NC(=O)CC2CCC2)c1 | 2% | ? | 6% | 4% | 1% | 2%
COc1ccc(/C=N/N2C(C)CCCC2C)cc1O (stereo unspecified) | 11µM* | i | 0% | 5% | 2% | -3%
CC1CCCCC1NC(=O)CSc1ccc2c(c1)OCCCO2 (stereo unspecified) | nt | nt | nt | nt | -3% | nt
O=c1c2c(-c3cccs3)csc2nc(CN2CCOCC2)n1CCOc1ccccc1Cl | nt | nt | nt | nt | 30% | nt
CCOc1ccc(CCN2C(=S)N([C@@H](Cc3ccccc3)CN3CCC[C@@H]3CN3C(=S)NC[C@@H]3CC(C)C)C[C@@H]2Cc2ccccc2)cc1 | 2% | 2% | -1% | -4% | ? | nt
Cc1c(CCC(=O)NCc2ccc(F)cc2)c(=O)oc2c(C)c(O)ccc12 | nt | nt | nt | nt | -3% | nt
Cc1nc2ccccc2nc1N1CCCCC1 | 8% | -12%[57.5 µM] | 3% | -12% | 1% | 1%
Cc1nn2c(c1-c1ccccc1-c1ccccc1)N(CCC(C)C)CCC2 | nt | nt | nt | nt | 40µM* | nt
Nc1cc(F)ccc1C(=O)OCc1cccc(Cl)c1 | nt | nt | nt | nt | -33% | nt
CCN(CC)C(=O)C1=C(C)N(Cc2ccc(C(C)(C)C)cc2)C(=O)C(CC(=O)NC(c2ccccc2)c2ccccc2)C1 (stereo unspecified) | 4% | -46% | 6% | 7.9µM* | -2% | 1%
Cc1cccc(NC(=O)NCC2CCN(CCc3ccc(F)cc3)CC2)c1C | nt | nt | nt | nt | 35µM* | nt
SMILES | GLS inh | PTHR1 ag | GLP1R ag | GLP1R inv ag | 12-LOX inh | GRP78 ERSR act
CCOC(=O)c1ccc(NS(=O)C23CC4CC(CC(C4)C2)C3)cc1 (stereo unspecified) | -4% | i | 0% | -5% | 7.1µM* | 2%
CC(C)C[C@H](N)c1cn([C@@H](CCCCN)C(=O)N2CCNCC2)nn1 | 6% | -1% | -22% | 0.89µM* | 0% | -5%
COc1ccc(NC(=C(C#N)C#N)C(F)(F)Cl)cc1 | nt | nt | nt | nt | -11% | nt
COc1ccc2c(C)c(CC(=O)Nc3cccc(Cl)c3)c(=O)oc2c1 | nt | nt | nt | nt | 5% | nt
O=C(Nc1ccc2c(c1)OCCO2)c1cc2sccc2n1Cc1ccccc1 | -4% | -6%[57.5 µM] | -10% | ? | 0% | -6%
CN(c1cccc(NC(=O)Nc2cccc(Cl)c2)c1)S(C)(=O)=O | -8% | -19% | 0% | ? | ? | -6%
COC(=O)c1cc(C(=O)N2CCN(c3ccccc3OC)CC2)cc([N+](=O)[O-])c1 | -1% | i | 22% | 1µM* | 0% | -4%
CCCCCCCn1c(=O)c(C(=O)OC)c(N)c2ccccc21 | 0% | -29% | 17% | 11µM* | 422% | -9%
COc1ccc(S(=O)(=O)N2CCCCC2)cc1NC(=O)Cc1cccc(C(F)(F)F)c1 | 8% | -19% | -8% | -3% | -17% | -4%
CC12CCC(C(=O)NNc3ccc([N+](=O)[O-])cc3)(CC1=O)C2(C)C (stereo unspecified) | 3% | i | -8% | 8.9µM* | -19% | -3%
COc1ccccc1-c1cc(N2CCN(c3ccccn3)CC2)c2onc(C)c2n1 | nt | nt | nt | nt | 89µM* | nt
CN(CC(=O)Nc1cc(Cl)cc(Cl)c1)Cc1cccs1 | -1% | i | 15% | 13µM* | -21% | -4%
CCOc1ccc(N2C(=O)c3ccccc3NC2(C)CC)cc1 (stereo unspecified) | -7% | -35% | -8% | ? | 131% | 0%
C=CCc1cccc(C=Nc2cc(Br)ccc2O)c1O | 21% | -21% | -4% | ? | 35µM* | 0%
CSC(C)C(=O)NC(C)c1ccccc1Br (stereo unspecified) | nt | nt | nt | nt | 7% | nt
COc1ccc(C(=O)c2sc(Nc3ccccc3)c(C(N)=O)c2N)cc1 | nt | nt | nt | nt | 16µM* | nt
CC(C)N1C(=O)CC(Nc2ccc(N3CCOCC3)cc2)C1=O (stereo unspecified) | 3% | i | -11% | 0% | -29% | 5%
O=C(Nc1ccc(F)cc1F)N1CCN(c2ccc(Cl)c(Cl)c2)CC1 | -5% | -88% | nt | 11µM* | -25% | -7%
COc1ccc(CNC(=O)CN2CCC(C(=O)c3ccc(OC)cc3)CC2)cc1 | 9% | i | -6% | 10µM* | 13% | -7%
Cc1cc(C(F)(F)F)cc(NNC(=O)NC(=O)c2c(F)cccc2Cl)n1 | 10% | -15% | 20% | 11µM* | 103% | 1%

Screening results from PubChem.
